# Source: PubChem BioAssay AID588398 (Broad Institute, 2011)
# Among all 1,200 compounds or so, about 110 (9.2%) were called active. Not shown: some 8% with an inconclusive outcome. The list is a sample of the results. Measured potencies and affinities stand elsewhere. Unmarked numbers belong to inactive results.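 How the source made its calls: active means pathway reporter half-maximal dose under half the control reporter's, or control reporter unaffected while pathway reporter is inhibited; inconclusive means either signal flat at 30 to 70% inhibition or poorly fitted; inactive means the rest.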
# Assay: TES1-eGFP NF-kB reporter inhibition versus Tet-On dsRED, dose response, selectivity assay for LMP1 NF-kB inhibitor project, imaging, HEK293T, dual-color eGFP/dsRED, cherry-picks (AID 588398);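 further: 0% = median of neutral control wells and -100% = median of MG132 positive control wells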
# Details: 48 h; HEK293T Tet-On dsRED counter-screen channel, at 19.5 µM (top of the series); activity change, negative = inhibition: at the top concentration
Structure (SMILES),"activity change, negative = inhibition",outcome
O=C(c1ccc(C#CC2(O)CCCCC2)cc1)N1CCN(C(c2ccccc2)c2ccccc2)CC1,-14.9%,–
COc1ccc(C(c2c(C)n(C)n(-c3ccccc3)c2=O)c2c(C)n(C)n(-c3ccccc3)c2=O)c(OC)c1OC,6.3%,–
Cc1ccccc1C(=O)NC(=S)Nc1ccc(N2CCN(C(=O)c3ccccc3)CC2)cc1,3.02%,–
O=C(N/N=C/c1c(O)ccc2ccccc12)c1cccnc1,-94.7%,–
COc1cccc(/C=N\NC(=O)c2ccc(C)nc2)c1,1.79%,–
CC(CN1CCCCC1)OC(=O)c1ccc2c(c1)OCO2 (stereo not given),-1.2%,–
N=C1S/C(=C\c2ccccc2)C(=O)N1c1ccc(F)cc1,5.19%,–
CN(C)S(=O)(=O)c1cccc(NC(=O)c2n[nH]c(=O)c3ccccc23)c1,7.35%,–
Cc1c(NC(=O)c2cc(-c3cccs3)nc3ccccc23)c(=O)n(-c2ccccc2)n1C,26.4%,–
Cc1ccc(-c2cc(C(=O)N/N=C/C=C/c3ccco3)c3ccccc3n2)cc1C,79.6%,–
O=[N+]([O-])c1cccc(-c2ccc(/C=N/Nc3nc(N4CCCCC4)nc(N4CCCCC4)n3)o2)c1,41.5%,–
CCOc1ccc(-c2cc(C(=O)N/N=C/c3ccc(O)cc3)c3ccccc3n2)cc1,112%,–
O=C(COC(=O)c1ccc(S(=O)(=O)NCc2ccco2)cc1)Nc1ccc(Cl)cn1,12.5%,–
CCOC(=O)/C=C(\C)Sc1cc(=O)oc2ccccc12,-97.8%,–
COc1ccc([C@H]2N[C@]3(CCCN(Cc4ccco4)C3=O)[C@H]3C(=O)N(Cc4ccccc4)C(=O)[C@@H]23)cc1,0.261%,–
Cc1ccc(NC(=O)NNS(=O)(=O)c2ccc(Br)cc2)cc1,-10.6%,–
CCN(Cc1ccncc1)C(=O)CCc1ccccc1,29.2%,–
Cc1c(/C(O)=C2/C(=O)C(=O)N(CCN3CCOCC3)C2c2ccccn2)cnn1-c1ccccc1 (stereo not given),0.373%,–
COC(=O)CCCC[C@@H]1SC[C@@H](NC(=O)OC)[C@@H]1NC(=O)OC,19.4%,–
CN=C1S/C(=C\c2ccc(O)c(Br)c2)C(=O)N1C,7.27%,–
C#CCN(C[C@@H]1[C@@H](OC(=O)NCC2CCCCC2)[C@@H](OC(=O)NCC2CCCCC2)Cn2c(=O)ccc(=O)n21)S(=O)(=O)c1ccc(C)cc1,-99.9%,–
O=C(NOCc1ccccc1)c1ccc(Cl)cc1Cl,-18%,–

Structure (SMILES),"activity change, negative = inhibition",outcome
S=C(NCC1CCCCC1)Nc1ccc(Oc2ccccc2)cc1,14.5%,–
COc1ccc(C(=O)CN(CCC(=O)O)S(=O)(=O)c2ccc([N+](=O)[O-])cc2)cc1,1.46%,–
CCN(CC(=O)NCc1ccc(F)cc1)CC(=O)Nc1cc(S(=O)(=O)N(C)C)ccc1C,-15.9%,–
O=C(Nc1ccc(N2CCOCC2)cc1)c1cn2ccccc2n1,-2.87%,–
Cc1sc2ncnc(N3CCC(C(=O)Nc4ccccc4C(C)(C)C)CC3)c2c1C,-6.18%,–
Cc1cccc(NC(=S)N=Nc2c(O)n(C)c3ccc(S(=O)(=O)N4CCOCC4)cc23)c1,20.2%,–
C=CCn1c(O)c(N=NC(=S)Nc2ccccc2C)c2cc(S(=O)(=O)N3CCOCC3)ccc21,43.7%,–
CN1C(=O)C(CC(=O)NC2CCCCC2)SC1=Nc1ccccc1 (stereo not given),-4.39%,–
COc1ccc(-c2ccc3c(c2)S(=O)(=O)c2cccc(C(=O)NCc4cc(C)oc4C(F)(F)F)c2C3=O)cc1OC,6.54%,–
Cc1ccc(C(=O)Nc2cccc(C(F)(F)F)c2)cc1NC(=O)c1ccno1,–,inactive
COc1cccc(C(=O)Nc2nc3ccccc3[nH]2)c1,31.9%,–
CCOc1ccc(/C=N/Nc2cc(N3CCOCC3)ncn2)c(O)c1,-12.3%,–
Cn1cccc1CC(=O)NNC(=S)Nc1ccccc1Cl,-1.27%,–
COC(=O)C1=C(C)N(CCCC(=O)O)C(=O)NC1c1cccc(Cl)c1Cl (stereo not given),-6.66%,–
COc1cc2cc(C(=O)N3CCN(c4ccccc4OC)CC3)[nH]c2cc1OC,0.636%,–
CCN(C(=O)c1cccc(NC(=O)c2ccccc2)c1)C1CCCCC1,56.7%,–
O=C(Nc1cccc(C(=O)O)c1)Nc1ccccc1Cl,25.4%,–
N=c1c(-c2nc3ccccc3[nH]2)cc(C(=O)c2cccs2)nn1-c1ccccc1,18.5%,–
CCCCCC(=O)N1CCN(c2ccc(C(C)=O)cc2F)CC1,12.2%,–
Cc1ccc(-c2csc(=Nc3cccnc3)n2CCCn2ccnc2)cc1C,-85.9%,–
COc1cc(/C=C(\C#N)c2ccccn2)ccc1OCc1ccccc1Cl,9.75%,–
Cc1cc(/C=C2\Cc3ccccc3C2=O)c(C)n1-c1ccccc1,30.7%,–

Structure (SMILES),"activity change, negative = inhibition",outcome
CCCCNC(=S)Nc1ccc([N+](=O)[O-])cc1,-9.38%,–
CC(=O)NC(CCS(C)(=O)=O)C(=O)Nc1ccc(Cl)c(Cl)c1 (stereo not given),-4.89%,–
C=C1C(=O)C2=CC1CCC(=O)C1(C)CCC(OC(C)=O)C(C)(C)C1CC2O (stereo not given),-98.8%,–
O=C(NCC1CCOCC1)c1ccc(OC2CCN(Cc3ccccn3)CC2)cc1,14.1%,–
CCc1ccc(/C=N/NC(=O)c2ccccn2)cc1,-0.532%,–
Cc1ccsc1-c1nc(CSCC(=O)N2CCN(c3ccccc3)CC2)c(C)o1,44.4%,–
CCCSc1nc2cc(S(=O)(=O)N3CCOCC3)ccc2n1CC,19.4%,–
CC(C)OCCCNC(=O)C1CCC(CNS(=O)(=O)c2ccccc2)CC1 (stereo not given),-9.46%,–
NC1=NC(=O)NC1(c1ccccc1)c1ccccc1,2.06%,–
Cc1cc(=S)[nH]c2ccccc12,3.44%,–
CCOCCCn1c(=S)[nH]c2ncccc2c1=O,-10.1%,–
C=CCn1c(O)c(N=NC(=S)Nc2cccc(C)c2)c2ccccc21,18.7%,–
Cn1nc(-c2ccc(N3CCOCC3)c(NS(=O)(=O)c3ccccc3)c2)c2ccccc2c1=O,24.4%,–
CCN(CC)c1ccc(/C=N/NC(=O)c2ccc3nc[nH]c3c2)c(O)c1,-65.3%,–
CCN(CC)S(=O)(=O)c1ccc(N/N=C/c2ccc(O)cc2O)nc1,-89.9%,–
COc1cccc(/C=N/Nc2nc3ccccc3[nH]2)c1O,-89.9%,–
C(=N\Nc1nc2ccccc2[nH]1)/c1cccc2nccnc12,30.3%,–
Cc1ccc(/C=C/c2nc3ccccc3c(=O)[nH]2)cc1,-9.47%,–
CCN(CC)c1ccc(NC(=O)c2cccc(F)c2)c(C)c1,163%,–
Cc1cc(C)cc(C(=O)NCCC(=O)NCc2cc(=O)n(C)c(=O)n2C)c1,15.2%,–
O=C(CSc1nnc(-c2cccc(S(=O)(=O)N3CCOCC3)c2)n1C1CCCCCC1)NCc1ccccc1,20.6%,–
